In all, about 360,000 compounds went through this assay and about 3,000 (0.83%) were called active. What follows is part of a selection rich in actives, with near analogues and random picks from the rest. Unmarked numbers belong to inactive results. No stated cut-off is given here; in the data, active means inhibition above about 38%; inactive means the rest.

For this assay, the target named is G-protein coupled receptor 183 (Homo sapiens) (UniProt P32249). As to the kind of experiment: blockers of oxysterol-driven EBI2 arrestin signaling – cell-based, luminescence, 7a,25-OHC stimulation, uHTS, primary screen (AID 651636).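 Further: enzyme fragment complementation signal reports receptor beta-arrestin coupling in cells; 0% = agonist plus DMSO wells and 100% = wells without agonist.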 Conditions: EBI2 beta-arrestin recruitment, 7a,25-OHC stimulated, at 5 µM, stronger effect = higher value.
G-protein coupled receptor 183 (Homo sapiens), sequence (P32249 whole entry, looked up, the tested form may be a part): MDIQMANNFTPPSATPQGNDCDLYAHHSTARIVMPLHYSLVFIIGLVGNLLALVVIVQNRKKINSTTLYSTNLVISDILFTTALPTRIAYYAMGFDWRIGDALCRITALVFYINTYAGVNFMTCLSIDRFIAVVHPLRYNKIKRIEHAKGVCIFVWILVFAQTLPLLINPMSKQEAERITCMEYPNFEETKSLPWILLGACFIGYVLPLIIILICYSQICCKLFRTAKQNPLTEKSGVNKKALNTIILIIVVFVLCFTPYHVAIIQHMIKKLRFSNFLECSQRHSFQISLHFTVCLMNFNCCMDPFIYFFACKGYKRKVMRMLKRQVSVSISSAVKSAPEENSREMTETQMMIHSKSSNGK
In the case of `CC1CCCN(CC(=O)Nc2cc(Cl)ccc2Oc2ccccc2)C1` (centres undefined), the inhibition (commonly the relative decrease from the control value, in per cent) was 6.08%.

Regarding `CCNC(=O)NC(=O)C(C)OC(=O)c1cc(S(=O)(=O)N2CCCCCC2)ccc1OC` (centres undefined), the inhibition is -0.223%.

As to `Cc1nc(C(F)(F)F)ccc1C(=O)N1CCC1(C)C(=O)NS(=O)(=O)c1ccc(F)cc1F` (centres undefined), the inhibition was 3.24%.

Turning to `O=C(CN1CCN(c2ccc(Cl)cc2)CC1)c1ccccc1`, the inhibition was 2.55%.

In the case of `O=C1C=C(c2cccc(Br)c2)C[C@@H](c2ccc(F)cc2)C1`, the inhibition was 36.7%.

Turning to `Cc1ccccc1C(CC(=O)c1cccs1)C(C#N)C#N` (centres undefined), the inhibition was -15.3%.

On to `CC(C)c1cc(Cn2c3ccccc3c(=O)n2C(C)Cn2cc(C3CC3)nn2)on1` (centres undefined), for which the inhibition is -7.98%.

Consider `Cc1ccc(S(=O)(=O)N2CCN(C(=O)CSc3cc(C)ccc3C)CC2)c(C)c1`, for which the inhibition is 64.3% (active).

Regarding `CCc1ccccc1NC(=O)c1ccc2c(c1)CCN2S(C)(=O)=O`, the inhibition is -1.7%.

For the molecule `COc1ccc(-n2c(Cc3cccn3C)nnc2SCC(=O)Nc2cc(C)cc(C)c2)cc1`, the inhibition is 49.5% (active).

`O=C(CC1SC(N2CCCC2)=NC1=O)Nc1ccc(C(=O)NCCc2ccc(F)cc2)cc1` (centres undefined): the inhibition is -2.4%.

As to `CC(Sc1ccccc1F)C(=O)Nc1cccc(S(=O)(=O)N2CCOCC2)c1` (centres undefined), the inhibition is 7.64%.

As to `COc1ccc(N2CCN(C(=O)c3cccs3)CC2)cc1`, the inhibition is -0.686%.

Turning to `O=C(c1ccc(CS(=O)(=O)c2ccccc2)o1)N1CCN(c2ccccc2)CC1`, the inhibition was -5.95%.

For the molecule `CCOC(=O)c1nn(-c2cccc(C)c2)cc1C(=O)c1ccccc1`, the inhibition is 11%.

On to `CN(C)S(=O)(=O)c1cccc(NC(=O)COc2ccc3ccccc3c2)c1`, for which the inhibition was 8.2%.

For `CC1CCCCC1NC(=O)/C(C#N)=C/C=C/c1ccccc1[N+](=O)[O-]` (centres undefined), the inhibition is 8.62%.

For the molecule `CCOC(=O)N1CCN(C(=O)COc2ccc(Cl)cc2C)CC1`, the inhibition is 63.5% (active).

As for `CCN1CCN(c2ccc([N+](=O)[O-])cc2C(=O)c2ccc(Cl)cc2)CC1`, the inhibition was 8.05%.

For `COc1ccc(S(=O)(=O)N(CC(=O)NCc2ccco2)c2ccc(F)cc2)cc1`, the inhibition is -6.33%.

As for `CN(CC(=O)Nc1ccc(Cl)cc1)C(=O)CNC(=O)c1ccc2ccccc2c1`, the inhibition is 2.02%.

Turning to `O=C(CCc1ccccc1)NNC(=O)COc1ccc(Cl)cc1`, the inhibition was 38.4% (active).

Consider `COc1cccc(C2=CC(=O)C[C@H](c3ccc(OC)c(OC)c3)C2)c1`, for which the inhibition was 10.2%.

For `Cc1ccccc1N1CCN(C(=O)c2cccnc2)CC1`, the inhibition was -10.5%.

Regarding `OC[C@@H]1CN(Cc2ccncc2)C[C@H](n2cnc3c(N4CCN(c5ccccc5)CC4)ncnc32)O1`, the inhibition was 13.5%.

Turning to `Cc1ccn2c(=O)c(C(=O)NCCC3=CCCCC3)c(O)nc2c1`, the inhibition is -7.12%.

On to `Cc1cc(Cl)c2oc(C(=O)NC(C)c3ccncn3)c(C)c2c1` (centres undefined), for which the inhibition was -2.48%.

In the case of `COc1ccc([C@H]2CC(=O)C=C(c3ccc(OC(F)(F)F)cc3)C2)cc1OC`, the inhibition was 31%.

For `Cc1nc2ccc(S(=O)(=O)NCC(=O)O)cc2s1`, the inhibition is -11.4%.

For `CCCC1CCC(=NNC(=S)NCCc2ccccc2)CC1` (centres undefined), the inhibition was 66.9% (active).

Take `CCN(CC)c1ccc(/C=N/Nc2nc(C)cc(C)n2)c(O)c1`: the inhibition is 42.4% (active).

On to `CC(=O)NC(Cc1ccccc1)C(=O)NC1CCN(c2ncccc2[N+](=O)[O-])CC1` (centres undefined), for which the inhibition is 5.83%.

`CCCc1[nH]nc2c1C(c1ccc(Br)s1)C(C#N)=C(N)O2` (centres undefined): the inhibition was -18.9%.

In the case of `CC1CN(C(=S)Nc2cccc(F)c2)CC(C)O1` (centres undefined), the inhibition was -5.04%.

Turning to `CCCCN1CC(CO)Oc2cccc(F)c2S1(=O)=O` (centres undefined), the inhibition was -9.52%.

For the molecule `CC[C@]12c3[nH]c4cc(CCC(=O)N(C)C)ccc4c3CCN1C(=O)[C@@H](CC(=O)NCc1ccco1)C[C@@H]2C(=O)N1CCN(C(=O)c2ccco2)CC1`, the inhibition was -5.36%.

Regarding `CCOc1ccc(N(CC(=O)OC)S(=O)(=O)c2c(C)noc2C)cc1`, the inhibition was 1.12%.

With `C=C1CCN([C@@H](Cc2ccccc2)C(=O)N2CCOCC2)S(=O)(=O)c2ccccc21`, the inhibition was 5.72%.

With `O=C(Nc1ncc2c(n1)CC(c1ccco1)CC2=O)c1ccc(Cl)cc1` (centres undefined), the inhibition was 41.8% (active).

The values above are taken from PubChem BioAssay AID651636 (Sanford-Burnham Center for Chemical Genomics, 2012).
